This is one part of a sample in which hits are shown more often than they occur.
Tb PYK inh = T. brucei pyruvate kinase inhibition; Potency, µM (top dose mostly 76.8 µM), for inactives: at the highest dose activity, negative = inhibition, actives largely listed as inhibitors; TbPYK enzyme, Kinase-Glo Plus ATP luminescence, 45 min; Q57TT1; actives 0.12% (n = 410,000); further: potency means the concentration at half of the fitted maximal effect; on the % scale 0 is the no-effect control and ±100 the full control effect; nearly all actives have a fitted effect of over 50% in size
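T. brucei PYK with substrate was exposed to pin-transferred compounds across a concentration series, then started with 130 uM ADP (final). After 45 min at room temperature, Kinase-Glo Plus luminescence was read, normalized and curve-fitted.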
LmPK inhibitor = LmPK (Leishmania mexicana) enzyme inhibition. purified LmPK, Kinase-Glo ATP luminescence, 1 h. Potency, µM (titrated, usually from 57.5 µM), for the others: at the top dose activity change, negative = inhibition, usual class: inhibitors. actives 0.37% (n = 290,000); further: potency means the concentration at half of the fitted maximal effect; on the % scale 0 is the no-effect control and ±100 the full control effect
Target sequence (Q27686 whole entry, looked up): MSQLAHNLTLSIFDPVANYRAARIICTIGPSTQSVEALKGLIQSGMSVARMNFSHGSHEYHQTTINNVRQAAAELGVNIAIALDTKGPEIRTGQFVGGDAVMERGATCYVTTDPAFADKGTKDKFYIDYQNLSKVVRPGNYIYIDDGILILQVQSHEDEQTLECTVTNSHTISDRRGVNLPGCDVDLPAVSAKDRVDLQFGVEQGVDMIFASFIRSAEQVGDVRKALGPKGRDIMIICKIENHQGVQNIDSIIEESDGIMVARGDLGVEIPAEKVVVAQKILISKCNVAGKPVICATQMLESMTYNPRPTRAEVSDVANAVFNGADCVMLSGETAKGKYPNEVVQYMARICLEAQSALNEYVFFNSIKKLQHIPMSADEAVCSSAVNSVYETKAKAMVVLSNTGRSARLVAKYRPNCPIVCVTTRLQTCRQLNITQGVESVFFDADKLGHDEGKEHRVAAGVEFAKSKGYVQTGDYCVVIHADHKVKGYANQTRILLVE
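Purified LmPK (0.1 nM) with 0.5 mM PEP and 0.1 mM ADP in imidazole buffer pH 7.2 with MgCl2/KCl, 1 h at room temperature. ATP formed was read by luciferase luminescence and normalized to no-enzyme and uninhibited controls.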
CHX counter = affects cycloheximide protein synthesis inhibition readout, counter-screen | cell reporter, cycloheximide protein synthesis inhibition counterscreen | AID 2314 | actives 12% (n = 300,000) | max response, %; in the data active means max response mostly above about 13%, no sharp cut-off; inactive means mostly below about 14%; further: read at 38.3 µM for the half of the compounds with a filed dose; 0% is about no effect
FBPA Giardia inh = Giardia lamblia aldolase inhibition. Potency, µM (highest dose often 59.6 µM), inactives show at the highest dose activity, negative = inhibition, most hits filed as inhibitors. A8B2U2. purified Giardia FBPA. AID 2451. actives 0.71% (n = 290,000); further: potency means the concentration at half of the fitted maximal effect; on the % scale 0 is the no-effect control and ±100 the full control effect; nearly all actives have a fitted effect of over 55% in size
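Giardia FBPA (40 nM reagent) was preincubated 10 min at RT with compound (up to 57.5 uM final), then substrate plus GAPDH/TPI/NAD/arsenate coupling system with diaphorase/resazurin was added; resorufin fluorescence (525/598 nm) was read after 20 min.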
RE007 growth inh = less growth of the S. pombe RE007 Vpr strain; actives 0.21% (n = 360,000); S. pombe RE007 Vpr strain, BacTiter-Glo ATP luminescence, 24 h; Potency, µM (titrated, usually from 92.2 µM), inactives show at the highest dose activity change, negative = less growth, most hits filed as inhibitors; active means well fitted falling curve with a large enough effect; inconclusive means small, poorly fitted or top-dose-only effect; inactive means no such curve, though single readings can be large or run the other way; further: potency means the concentration at half of the fitted maximal effect; on the % scale 0 is the no-effect control and ±100 the full control effect; nearly all actives have a fitted effect of over 50% in size
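Fission yeast strain RE007, carrying one chromosomally integrated HIV-1 vpr copy, was seeded at OD 0.01 in PMG+AL medium with 23 nL pinned compound. After 24 h at 30 °C and 99% humidity, viability was read by BacTiter-Glo luminescence.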
Shiga toxin inh = inhibitors of Shiga toxin in Vero cells. Vero cells, Shiga toxin protein synthesis inhibition reporter. inhibition, % at 38.7 µM. actives 9.2% (n = 290,000); in the data active means inhibition mostly above about 28%, no sharp cut-off; inactive means mostly below about 43%; further: 0% is about no effect
An asterisk follows results filed as active; ? = inconclusive; / = no result given; [ ] = another dose, or the depositor's remark. Unless noted, the call rests on the fitted dose curve; in most records, active means well fitted curve in the direction sought with a large enough effect; inconclusive means small, poorly fitted or top-dose-only effect, or another doubt; inactive means no such curve, though single readings can be large; an effect the other way counts as inactive or inconclusive.

SMILES	Tb PYK inh	LmPK inhibitor	CHX counter	FBPA Giardia inh	RE007 growth inh	Shiga toxin inh
Nc1ncc2c(n1)-c1ccccc1CC2	-9.2%	7.4%	13.0	0.2%	-8.5%	33.0
COc1ccc(Br)c(-c2nc(CS(=O)(=O)c3ccc(F)cc3)no2)c1	-2.4%	-4.8%	19.8*	2.2%	-10.3%	36.8*
O=C(Nc1c(C(=O)Nc2ccc3c(c2)OCCO3)cnn1-c1ccccc1Cl)c1ccco1	1.1%	-1.7%	76.5*	-6.6%	-7.4%	149.5*
O=c1c2ccccc2nc2ccc(NCc3ccco3)nn12	8.4%	1.9%	50.7*	-10.4%	30.1%	56.3*
CCSc1ncc(/C=N/Nc2ccc([N+](=O)[O-])cc2)n1C	1.5%	-4.1%	25.2*	4.5%	-5.1%	54.6*
CN1CCc2nc3sc(C(=O)Nc4cccc(C#N)c4)c(N)c3cc2C1	-10.3%	/	/	/	/	/
COc1ccc2c(c1)CCCC2=O	4.0%	/	/	/	-12.8%	/
COc1ccc(/C(C)=N/NC(=O)c2nc(C)cc(C)n2)cc1	-1.1%	3.6%	32.4*	-1.1%	-10.2%	50.2*
C/C(=N\n1c(C)nc2ccccc2c1=O)c1ccc(N)cc1	-0.2%	/	/	/	-4.5%	/
CCN(CC)c1ccc(CNc2ccc(Br)cn2)cc1	-2.8%	-0.7%	33.1*	-3.1%	15.6%	87.9*
Cc1ccc(NC(=O)Cn2nc(C)c3nn(-c4ccc(Cl)cc4)c(C)c3c2=O)cc1F	-2.8%	/	/	/	/	/
Cc1noc(C)c1-c1cc(N(C)Cc2ccco2)ncn1	/	/	/	-10.2%	/	/
O=[N+]([O-])c1ccccc1/C=C\C=N\N1CCN(c2ccccc2)CC1	1.1%	7.5%	25.4*	-6.8%	-21.2%	55.7
N#C/C(=C\c1ccco1)Sc1nc2ccccc2s1	1.3%	12.2%	69.1*	-16.5%	-6.5%	39.1*
CC(=O)c1cc(C#N)c(SCc2ccccc2)nc1C	2.0%	-3.2%	31.7*	1.9%	-18.8%	30.8
COc1cccc(OC)c1C(=O)Nc1ccc2c(c1)OCCO2	7.5%	1.1%	-3.4	1.8%	-1.1%	25.1
Cc1c(Cl)cccc1NC(=O)Nc1cc(C(C)(C)C)on1	-9.8%	5.8%	6.3	-10.5%	?	26.1
O=S(=O)(Nc1ccc(-c2cnco2)cc1)c1ccccc1	-7.4%	-3.5%	0.6	-1.7%	0.3%	-6.7
S=C(Sc1ccc(Cl)cc1)Sc1ccc(Cl)cc1	/	0.6%	20.9*	-8.5%	/	20.9
COc1cccc(C(=O)Nc2ccc(C(F)(F)F)n(C)c2=O)c1	-11.0%	?	34.6*	-2.2%	-14.1%	50.5*
N/C(=N\NC(=O)Nc1ccc(Cl)cc1)c1ccccn1	3.6%	0.0%	38.7*	?	1.3%	87.9*
COc1ccccc1C1Nc2ccccc2NC2=C1C(=O)CC(C)(C)C2 (stereo unspecified)	-7.9%	-3.2%	1.9	7.1%	5.0%	2.4
O=C(CNc1cccc(S(=O)(=O)N2CCCC2)c1)Nc1ccc(F)cc1F	-1.3%	/	/	/	?	/
CCC(CC)NC(=O)c1oc2ccccc2c1COc1ccccc1	-9.7%	2.5%	8.4*	0.6%	4.4%	24.8
CCCN(c1ccccc1F)S(=O)(=O)c1cc(-c2cc(C)no2)ccc1C	-10.4%	/	/	/	/	/
CCOC(=O)/C(=N/Nc1ccc(C)cc1)S(=O)(=O)c1ccc(Cl)cc1	-9.5%	-2.5%	22.8*	1.8%	-5.4%	28.8
CCCCOc1ccc(CSc2n[nH]c(C)n2)cc1	-12.0%	-1.6%	32.5*	-5.4%	-27.7%	92.9*
Cc1cc(C(=O)O)c(C)n1-c1ccccc1	-11.6%	-3.9%	-4.7	6.8%	2.7%	-10.8
Cn1ccc(-c2ccccc2)n1	0.3%	-10.8%	19.1*	2.6%	-7.9%	12.5

From PubChem BioAssay
